Results taken from PubChem BioAssay AID761 (NMMLSC, 2007).
Among all 190,000 compounds or so, about 400 (0.21%) were called active. Another 2% or so got no clear call; they are omitted.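 Rule for the calls: active = percent activity GTP binding at least 20 points away from the 100% baseline, either down as inhibitor or up as activator; inconclusive = compound flagged as likely green fluorescent from well-wide comparison; inactive = the rest.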 The entries come from a sample that favours actives as a whole.

Each molecule was assayed against Cell division control protein 42 homolog (Homo sapiens) (UniProt P60953) (assay: modulators of GTP binding to wildtype Cdc42, primary screen, biochemical, multiplex bead flow cytometry, Bodipy-GTP (AID 761;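 note: median bead fluorescence of bound Bodipy-FL-GTP at 100 nM; 0% = excess unlabeled GTP control and 100% = no compound control; below 100% means less GTP binding so inhibitor and above means activator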)). Settings: GST-Cdc42 beads, at 10 µM, actives lie on both sides.
Cell division control protein 42 homolog (Homo sapiens), sequence (P60953 whole entry, looked up): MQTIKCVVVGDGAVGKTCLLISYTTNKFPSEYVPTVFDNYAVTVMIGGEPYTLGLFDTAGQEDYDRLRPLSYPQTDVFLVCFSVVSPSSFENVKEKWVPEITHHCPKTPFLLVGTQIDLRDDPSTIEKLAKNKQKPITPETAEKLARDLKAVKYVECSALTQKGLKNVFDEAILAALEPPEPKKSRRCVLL

SMILES	percent activity (GTP binding)
Cc1ccc(NC(=S)NC(=O)c2ccc(-c3ccccc3)cc2)c(C)c1	99% (inactive)
COc1ccc(CN(C)Cc2nc3cc(OC)c(OC)cc3c(=O)[nH]2)c(OC)c1	105% (inactive)
Cc1ccccc1CN1C[C@@H]2C[C@@H](c3ccc4nsnc4c3)N3CCC[C@@]23C1=O	101% (inactive)
O=C(NCC1CCN(Cc2ccccc2Cl)CC1)Nc1cccc(Cl)c1	106% (inactive)
CCS(=O)(=O)C1=NSC2=NC(=O)/C(=C\c3cc(C)n(-c4cccc(OC)c4)c3C)C(=N)N21	93% (inactive)
CCOC(=O)C(NC(C)=O)C(=O)Nc1ccc(OC)cc1 (configuration not stated)	93% (inactive)
O=C(CSc1ccccc1)Nc1ccc(NC(=O)c2ccco2)cc1	100% (inactive)
COC(=O)C(C)N=Cc1ccccc1 (configuration not stated)	97% (inactive)
Nc1ccc(OCC(O)C[n+]2ccc(CCS(=O)(=O)[O-])cc2)cc1 (configuration not stated)	102% (inactive)
CC(=O)c1ccccc1NC(=O)CC1(CC(=O)O)CCCCC1	95% (inactive)
COCCN(CCOC)S(=O)(=O)c1ccc(C(=O)Nc2nc3c(s2)CCc2ccccc2-3)cc1	107% (inactive)
O=C(NCc1ccco1)C(=O)c1cn(CC(=O)N2CCCCCC2)c2ccccc12	94% (inactive)
CN(C)c1nnnn1-c1ccc(Cl)cc1	96% (inactive)
Cc1cc(C)cc(NC(=O)Cn2cnc3c(nnn3Cc3ccc(F)cc3)c2=O)c1	93% (inactive)
O=C(/C=C/c1ccccc1[N+](=O)[O-])OC1CCCCC1=O (configuration not stated)	97% (inactive)
O=C(CC1Nc2ccccc2NC1=O)Nc1ccccc1NC(=O)CC1Nc2ccccc2NC1=O (configuration not stated)	99% (inactive)
C=CCc1ccc(OCC(O)CN2CCN(Cc3ccccc3)CC2)c(OC)c1 (configuration not stated)	94% (inactive)
O=C(Cc1ccc(F)cc1)N1CCN=C1SCc1cccc([N+](=O)[O-])c1	96% (inactive)
NC(N)=Nc1nc2ccc(Br)cc2c(=O)[nH]1	93% (inactive)
C=CCC1(CC=C)CCCN1C(=O)CC1C(=O)NCCN1Cc1ccccc1OC (configuration not stated)	99% (inactive)
Cc1ccc(/C([O-])=C(/C(=S)NCc2ccco2)[n+]2ccccc2)cc1[N+](=O)[O-]	95% (inactive)
COCCN(Cc1nc(-c2ccc(C(F)(F)F)cc2)no1)C(C)C	94% (inactive)
COc1ccccc1CN(C)c1nnnn1-c1ccccc1	102% (inactive)
COc1ccccc1N1CCN(C(=O)c2ccc(Cl)c(S(=O)(=O)N3CCCC3)c2)CC1	100% (inactive)

SMILES	percent activity (GTP binding)
Nc1[nH]c(=S)nc2nc(-c3ccccc3)c(-c3ccccc3)nc12	78% (active)
O=C(O)c1n[nH]nc1-c1ccccc1	99% (inactive)
CCCSc1nc2[nH]ncc2c(=O)[nH]1	100% (inactive)
Cc1cc(NC(=O)CN2C(=O)NC(C)(CCc3ccccc3)C2=O)no1 (configuration not stated)	96% (inactive)
O=C(O)Cc1sc(-c2ccccc2)nc1-c1cccs1	92% (inactive)
O=C(N/N=C/c1ccco1)c1ccc(C(=O)N/N=C/c2ccco2)o1	84% (inactive)
CCS(=O)(=O)c1ccc(C(=O)NC)c(Cl)c1Cl	91% (inactive)
Cn1c(N)c(C(=O)COC(=O)/C=C/c2ccc(OC(F)F)cc2)c(=O)n(C)c1=O	94% (inactive)
CCNC(=O)COc1cc(C)c(Br)c(C)c1	105% (inactive)
CCOC(=O)c1ccc(N/C(=N/S(=O)(=O)c2ccccc2)c2ccccc2)cc1	98% (inactive)
Cc1nc(S(=O)(=O)c2ccc(Br)cc2)nc2c1CCC2	94% (inactive)
C=CCN(CC=C)S(=O)(=O)c1ccc(C(=O)Nc2sc3c(c2C(N)=O)CCCCC3)cc1	104% (inactive)
O=C(COC(=O)CCc1ccc(S(=O)(=O)N2CCOCC2)cc1)Nc1cccc(Cl)c1	97% (inactive)
O=C(Nc1ccc(Cl)cc1)C1c2cccc[n+]2CC(=O)N1Cc1ccc2c(c1)OCO2 (configuration not stated)	99% (inactive)
Cc1ccc(CN2CCN(Cc3ccc4ncccc4c3)CC2CCO)cc1 (configuration not stated)	94% (inactive)
C=CCO/N=C/C1=C(O)C(C(=O)OC)C(C)(C)CC1=O (configuration not stated)	108% (inactive)
COc1cccc(-n2nc(C(=O)N3CCN(Cc4ccccc4)CC3)c3ccccc3c2=O)c1	96% (inactive)
Cc1ccc(CSc2nc3[nH]ncc3c(=O)[nH]2)cc1	76% (active)
O=C(Nc1ccc([N+](=O)[O-])cc1)C1CC12CCC2 (configuration not stated)	96% (inactive)
COc1ccc(C(=O)C2CCCN(C(=O)c3cc4nc(C)cc(C)n4n3)C2)cc1F (configuration not stated)	99% (inactive)
CC(C)C(O)C1CCN(Cc2nc(Cc3ccccc3Cl)no2)CC1 (configuration not stated)	96% (inactive)
O=C(OCC1O[C@@H](OC(=O)c2cc(O)c(O)c(O)c2)[C@@H](OC(=O)c2cc(O)c(O)c(O)c2)[C@@H](OC(=O)c2cc(O)c(O)c(O)c2)[C@@H]1OC(=O)c1cc(O)c(O)c(O)c1)c1cc(O)c(O)c(O)c1 (some centres not stated)	79% (active)
COc1ccc(C(=O)Nc2ccc(NC(=O)C(C)C)nc2)cc1	93% (inactive)
O=C(c1cccc([N+](=O)[O-])c1)N1CCN(C(=O)c2ccco2)CC1	94% (inactive)

SMILES	percent activity (GTP binding)
CC(=O)NC1C(OCc2ccccc2)OC(COC(C)=O)C(OC(C)=O)C1OC(C)=O (configuration not stated)	104% (inactive)
CN(CCOc1ccccc1)Cc1nc2cc(Cl)ccc2c(=O)[nH]1	93% (inactive)
C=CCn1c(-c2sc(-c3ccccc3)nc2C)n[nH]c1=S	90% (inactive)
CC(=O)Nc1nc(N(C)C)nc(N(C)C)n1	97% (inactive)
O=C(CSc1ncnc2c1nnn2Cc1ccc(F)cc1)NC1CCCC1	96% (inactive)
COc1ccc(-c2nc3cnccn3c2NC(C)(C)CC(C)(C)C)cc1O	101% (inactive)
Cc1cccc(NC(=O)CSc2nc3[nH]ncc3c(=O)[nH]2)c1	97% (inactive)
O=C(N/N=C/c1ccco1)c1ccc(NC(=O)C2CC2)cc1	92% (inactive)
CC(C)(C)c1ccc(C(=O)CSc2ncn[nH]2)cc1	103% (inactive)
COc1cc(/C=N/Nc2ccc(C)cc2)cc(Br)c1O	100% (inactive)
O=C(NNC(=S)NCCCN1CCOCC1)c1ccncc1	98% (inactive)
N/C(=N\OC(=O)c1ccc([N+](=O)[O-])cc1)c1ccccn1	96% (inactive)
COCCSc1nnc(NC(=O)c2cc(OC)c(OC)cc2[N+](=O)[O-])s1	102% (inactive)
CSc1ncccc1C(=O)NC1CCCCCC1	96% (inactive)
O=C(/C=C/c1ccc(Cl)cc1)Nc1ccc(S(=O)(=O)Nc2ncccn2)cc1	98% (inactive)
CCC(C)(C)NC(=O)C(c1cccc(OC)c1OC)N(CC(C)C)C(=O)CCC(=O)Nc1cc(C)on1 (configuration not stated)	99% (inactive)
CCOC(=O)N1CCC(=NNC(N)=O)CC1	102% (inactive)
COc1cc(OC)c(C(=O)OCC(=O)N2CC(=O)Nc3ccccc32)cc1OC	103% (inactive)
CCOC(=O)c1ccc(NC2Nc3cc(C)nn3S2)cc1 (configuration not stated)	95% (inactive)
CN(CC(=O)Nc1ccccc1[N+](=O)[O-])Cc1ccc(Br)cc1	98% (inactive)
Cc1ccc(S(=O)(=O)NC(C(=O)N2CCOCCOCCOCCOCC2)c2ccccc2)cc1 (configuration not stated)	100% (inactive)
Cc1ccc(SC(CC(=O)c2ccc(C(C)(C)C)cc2)C(=O)O)cc1 (configuration not stated)	77% (active)
CCOC(=O)C(CC)/C(C)=N\NC(=O)c1cccc(C)c1 (configuration not stated)	92% (inactive)
CCC1(CC)NC(=O)N(CC(=O)OCC(=O)NC(=O)c2ccccc2)C1=O	101% (inactive)

SMILES	percent activity (GTP binding)
COc1ccc(CN2CCCC(CNC(=O)c3ccc(F)cc3)C2)cc1OC (configuration not stated)	97% (inactive)
CCn1nc(C)c(CN2CCN(Cc3ccc(OC)c(C)c3C)C(CCO)C2)c1C (configuration not stated)	97% (inactive)
CCN(C(=O)COC(=O)/C=C/c1nc2ccccc2s1)C1CCS(=O)(=O)C1 (configuration not stated)	93% (inactive)
CC1(C)CC(=O)CC2(C1)NCC(c1ccccc1Cl)c1c2[nH]c2ccccc12 (configuration not stated)	96% (inactive)
COc1cccc(NC(=O)CC2C(=O)NCCN2C(=S)Nc2ccc(F)cc2)c1 (configuration not stated)	97% (inactive)
O=C(Cc1ccc(F)cc1)N/N=C/c1ccc2c(c1)OCO2	97% (inactive)
COc1ccc(C)cc1NC(=O)Nc1ccccc1SC	98% (inactive)
COc1ccccc1CNC(=O)c1cc(=O)c2ccccc2o1	96% (inactive)
O=C(CN1CCC(O)(c2ccccc2)CC1)Nc1ccc2c(c1)OCCO2	97% (inactive)
CN(c1ccccc1)c1ccc(/C=c2\s/c(=C(/C#N)C(=O)C(C)(C)C)n(Cc3ccco3)c2=O)cc1	143% [activator] (active)
COc1ccc(Cl)cc1NC(=O)NC(C)C(C)(C)C (configuration not stated)	101% (inactive)
O=C(O)/C=C/c1cn(Cc2ccccc2)nc1-c1cccs1	135% [activator] (active)
CCCCCCCNc1nc(Cl)nc(NCCO)n1	92% (inactive)
Cc1ccc(N2C(=O)C3CC3C2=O)cc1 (configuration not stated)	98% (inactive)
O=C(Nc1ccc2c(c1)CCC2)c1ccc(Br)s1	98% (inactive)
CC(=O)Nc1ccc(S(=O)(=O)Nc2ccc(-c3ccc4nnc(C)n4n3)cc2)cc1	89% (inactive)
c1ccc(-n2nnnc2-c2cccnc2)cc1	95% (inactive)
O=C(NCC(O)c1ccc([N+](=O)[O-])cc1)C1CCCCC1 (configuration not stated)	97% (inactive)
O=C(Cc1cccs1)Nc1nnc(C2CC2)s1	99% (inactive)
CC(C)NC(=S)NN=C1CCCCCCCCCCC1	93% (inactive)
Cc1ccc(C(=O)OC(C)CN2CCOCC2)cc1 (configuration not stated)	99% (inactive)
CCCNCc1cc(OCC)c(OCC(=O)Nc2ccccc2)cc1Br	96% (inactive)
Nc1ccc(-c2sc(N)nc2-c2ccccc2)cc1	97% (inactive)
Cc1cc(C)cc(NC(=O)CSc2ccccc2)c1	91% (inactive)

SMILES	percent activity (GTP binding)
O=[N+]([O-])c1cccc(/C([O-])=C(/C(=S)Nc2ccccc2F)[n+]2ccccc2)c1	95% (inactive)
O=C(NN=C1CCC(=NNC(=O)c2cccnc2)CC1)c1cccnc1	96% (inactive)
Cc1cc(C)n(-c2ccc(C(=O)O)cc2[N+](=O)[O-])n1	98% (inactive)
Cc1nccc(-c2ccc(-n3c(C)ccc3C)cc2)n1	93% (inactive)
Cc1cc2c(c(=O)n1Cc1ccco1)C(c1ccccc1)C(C#N)=C(N)O2 (configuration not stated)	103% (inactive)
O=S(=O)(NC1CC1)c1ccc2c3c(cccc13)CC2	93% (inactive)
Cc1nc2nc[nH]n2c(=O)c1C/C=C/c1ccccc1	89% (inactive)
CSc1nsc(SC)c1NC(=O)OC1CCCCC1	35% (active)
CCOC(=O)c1ccc(Nc2cc(C)nc3nc(C)nn23)cc1	99% (inactive)
NC(=O)COc1ccc(NC(=O)c2ccccc2-c2ccccc2)cc1	92% (inactive)
CCn1c(-c2cccnc2Cl)nc2cc(C)c(C)cc21	99% (inactive)
CCOC(=O)N1CCN(CC(=O)Nc2ccc(F)cc2)CC1	96% (inactive)
CSc1nc2nc(-c3cccc(C(F)(F)F)c3)ccn2n1	93% (inactive)
CCOc1cc2[nH]c(=O)n(Cc3ccc(C(=O)NCCCN4CCCC4=O)cc3)c(=O)c2cc1OCC	98% (inactive)
CCOC(=O)CSc1nc2c(sc(=S)n2CCc2ccccc2)c(=O)n1Cc1ccco1	99% (inactive)
Cc1nc([N+](=O)[O-])cn1CC(=O)Nc1ccc2c(c1)OCO2	94% (inactive)
Fc1cccc(Cc2noc(CN3CCN(c4cnccn4)CC3)n2)c1	101% (inactive)
CCC1CCCCN1C(=O)CSc1nc2c(c(=O)n(C)c(=O)n2C)n1C (configuration not stated)	98% (inactive)
COc1ccc(NC(=O)CN2C(=O)CSC2=O)cc1	98% (inactive)
CCN(CC)Cc1nc2sc(C)c(C)c2c(=O)[nH]1	94% (inactive)
CC(C)(C)c1ccc(/C=C2\SC(=O)N=C2N)cc1	96% (inactive)
